Reference: PubChem BioAssay
The source made the active and inactive calls.

Key:
[1] = system: XIP peptide (Xip251-270) binding; test: small-molecule binders of XIP peptide, primary screen, biochemical, small-molecule microarray, fluorescence 635/667 nm, 0.1 µg/mL protein (AID 1182); settings: fluorescent protein binding, 635 nm, higher = more signal, called active from +8 up or from −8 down
[2] = system: XIP peptide (Xip251-270); test: small-molecule binders of XIP peptide, primary screen, biochemical, small-molecule microarray, fluorescence 635/667 nm, 0.5 µg/mL protein (AID 1183); settings: small-molecule microarray binding, fluorescence 635 nm; higher = more signal
[3] = Plasmodium falciparum growth inhibition, primary screen, strain 3D7, DAPI fluorescence, 100 nL (AID 1184);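 note: parasites grown inside human red blood cells in medium with human serum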; settings: P. falciparum 3D7 growth, 3 d, higher = more signal
[4] = molecular target: Homeobox protein Hox-A13 (Mus musculus) (UniProt Q62424); test: inhibitors of HoxA13-DNA binding, primary screen, biochemical, fluorescence polarization, labeled oligonucleotide (AID 1185); settings: 15 min, higher = more signal, called active from +8 up or from −8 down
Chain of Homeobox protein Hox-A13 (Mus musculus) (Q62424 whole entry, looked up): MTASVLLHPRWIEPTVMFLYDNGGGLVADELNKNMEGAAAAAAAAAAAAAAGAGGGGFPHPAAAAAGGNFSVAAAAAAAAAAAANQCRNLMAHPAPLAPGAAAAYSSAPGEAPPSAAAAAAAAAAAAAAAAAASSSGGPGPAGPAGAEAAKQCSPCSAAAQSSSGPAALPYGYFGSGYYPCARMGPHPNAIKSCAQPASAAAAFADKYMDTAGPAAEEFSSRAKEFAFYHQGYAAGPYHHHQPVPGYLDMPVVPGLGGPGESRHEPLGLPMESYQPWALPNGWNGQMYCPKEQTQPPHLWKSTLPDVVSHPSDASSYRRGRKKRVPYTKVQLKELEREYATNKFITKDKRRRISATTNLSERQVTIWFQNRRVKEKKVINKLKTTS

COc1ccc(OC[C@@H]2CC3[C@@H](c4ccc(Br)cc4)[C@H](C)CC[C@H]3C(=O)O2)cc1 (stereo partly drawn)
composite z-score [1]: -0.0755 (inactive)
composite z-score [2]: 0.659
z-score [3]: 0.163
z-score [4]: 0.109 (inactive)

CCOC(=O)[C@H](Cc1ccccc1)NC(=O)CCC1CC(OC(=O)NCc2ccc3c(c2)OCO3)CC2(CCCC(COC(=O)NCCCN3CCCC3=O)O2)O1 (stereo partly drawn)
composite z-score [1]: 0.112 (inactive)
composite z-score [2]: 0.577
z-score [3]: -1.87
z-score [4]: -3.13 (inactive)

CC(CCC(=O)OC[C@H]1O[C@H](C#Cc2ccccc2)C=C[C@@H]1Oc1ccc(C)cc1)=NO[C@H](C)c1cn([C@@H]2COC[C@H]2O)nn1
composite z-score [1]: 0.0435 (inactive)
composite z-score [2]: -0.391
z-score [3]: -0.114
z-score [4]: -4.04 (inactive)

Cc1cc(C)c(-c2cc([C@H](C)ON=C[C@@H](C)[C@H](OCc3ccccc3)C(C)C)on2)c(C)c1
composite z-score [1]: -0.0022 (inactive)
composite z-score [2]: -0.291
z-score [3]: -0.317
z-score [4]: -0.415 (inactive)

COC(=O)[C@H](C)NC(=O)CCC1CC(OC(=O)NCc2cccc3ccccc23)CC2(CCCC(COC(=O)NCCC(C)C)O2)O1 (stereo partly drawn)
composite z-score [1]: -0.477 (inactive)
composite z-score [2]: 0.468
z-score [3]: -1.57
z-score [4]: -5.31 (inactive)

O=C1[C@H]2[C@H]3[C@H](O)[C@H](O)CC(=NOC[C@@H](O)COCc4ccco4)[C@@H]3CC[C@H]2C(=O)N1c1cccc(Oc2ccccc2)c1
composite z-score [1]: 0.2 (inactive)
composite z-score [2]: -0.344
z-score [3]: 0.48
z-score [4]: -5.57 (inactive)

CON(C)C(=O)c1nnc2c(n1)[nH]c1ccccc12
composite z-score [1]: -0.132 (inactive)
composite z-score [2]: 0.755
z-score [3]: 0.763
z-score [4]: 0.447 (inactive)

C[C@@H]1CC[C@H]2C(=O)OC(CN3C(=O)c4ccccc4C3=O)CN2[C@H]1c1ccc(Br)cc1 (stereo partly drawn)
composite z-score [1]: -0.212 (inactive)
composite z-score [2]: 0.338
z-score [3]: 0.49
z-score [4]: -0.956 (inactive)

C[C@]12CCC3c4ccc(OCC5CO5)cc4CCC3C1CC[C@@H]2O (stereo partly drawn)
composite z-score [1]: 0.504 (inactive)
composite z-score [2]: 0.0249
z-score [3]: 0.0788
z-score [4]: -2.47 (inactive)

CCOC(=O)[C@H](Cc1ccccc1)NC(=O)CCC1CC(OC(=O)NCc2cccc3ccccc23)CC2(CCCC(COC(=O)NCC3CCCCC3)O2)O1 (stereo partly drawn)
composite z-score [1]: 1.98 (inactive)
composite z-score [2]: 0.357
z-score [3]: -1.69
z-score [4]: -3.1 (inactive)

C=CC[C@@H]1C=C[C@H](Oc2ccc(C)cc2)[C@@H](COC(=O)NCc2cccc3ccccc23)O1
composite z-score [1]: -0.405 (inactive)
composite z-score [2]: 0.427
z-score [3]: -0.517
z-score [4]: -0.901 (inactive)

CC(=O)OC[C@H]1O[C@@H](ON=C(C)CCC(=O)OC[C@H]2O[C@H](C#Cc3ccccc3)C=C[C@@H]2Oc2ccc(C)cc2)[C@H](OC(C)=O)[C@@H](OC(C)=O)[C@@H]1OC(C)=O
composite z-score [1]: 0.0771 (inactive)
composite z-score [2]: 0.625
z-score [3]: -0.713
z-score [4]: -3.79 (inactive)

COC(=O)C(C(=O)OC)C1CCCC(=O)C1 (stereo not drawn)
composite z-score [1]: -0.0977 (inactive)
composite z-score [2]: 0.237
z-score [3]: -0.468
z-score [4]: -0.243 (inactive)

O=C1C[C@H](c2ccccc2)[C@H](c2ccc(Br)cc2)O1
composite z-score [1]: -0.112 (inactive)
composite z-score [2]: -0.0581
z-score [3]: 0.467
z-score [4]: -0.403 (inactive)

CC(CCN1CCCc2nc(C)c(C)cc21)=NO[C@@H](C)c1cn([C@H](CO)Cc2ccccc2)nn1
composite z-score [1]: 0.51 (inactive)
composite z-score [2]: 0.244
z-score [3]: 0.221
z-score [4]: -0.829 (inactive)

CCOC(=O)CCN1C(=O)[C@H]2[C@H]3[C@H](O)[C@H](O)CC(=NOCC(C)C)[C@@H]3CC[C@H]2C1=O
composite z-score [1]: -0.0503 (inactive)
composite z-score [2]: 0.203
z-score [3]: -0.379
z-score [4]: -3.95 (inactive)

CCOC(=O)[C@H](CC(C)C)NC(=O)CCC1CC(OC(=O)NCc2ccc3c(c2)OCO3)CC2(CCCC(COC(=O)NCCC(C)C)O2)O1 (stereo partly drawn)
composite z-score [1]: 0.554 (inactive)
composite z-score [2]: 0.842
z-score [3]: -0.278
z-score [4]: -1.7 (inactive)

COC(=O)[C@H](C)NC(=O)CCC1CC(OC(=O)NCc2cccc3ccccc23)CC2(CCCC(COC(=O)NCc3ccccc3)O2)O1 (stereo partly drawn)
composite z-score [1]: 0.0457 (inactive)
composite z-score [2]: 0.461
z-score [3]: -2.02
z-score [4]: -1.39 (inactive)

CCO[C@H](c1cc(OC)cc([N+](=O)[O-])c1OC)[C@H](C)[C@@H](OC)[C@H](C)C=CCC(=O)OC
composite z-score [1]: 0.72 (inactive)
composite z-score [2]: 0.0025
z-score [3]: -0.119
z-score [4]: -0.256 (inactive)

COC(=O)[C@H](C)NC(=O)CCC1CC(OC(=O)NCc2cccc3ccccc23)CC2(CCCC(COC(=O)NCc3cccc(C(F)(F)F)c3)O2)O1 (stereo partly drawn)
composite z-score [1]: -0.179 (inactive)
composite z-score [2]: 0.128
z-score [3]: -1.74
z-score [4]: -4.97 (inactive)

CC#CCOCCC=C1c2ccccc2[C@@H](OC)[C@@H]1C
composite z-score [1]: 0.772 (inactive)
composite z-score [2]: 0.0938
z-score [3]: -1.02
z-score [4]: -3 (inactive)

CCN(CC)CC(O)CN1CCCCc2nc(C)c(C)cc21 (stereo not drawn)
composite z-score [1]: -0.344 (inactive)
composite z-score [2]: -0.136
z-score [3]: 0.694
z-score [4]: -1.17 (inactive)
